Targets with a hit are over-represented here; the source holds about 7,900 in all. About 0.6% of all pairs of compound and target were hits. Unmarked numbers belong to inactive results.
The targets below were run with CNC(=O)c1ccc(Nc2ncc(C(F)(F)F)c(NCc3nccnc3N(C)S(C)(=O)=O)n2)cc1 [defactinib] (assay: log2 fold change, soluble protein after heating vs DMSO (PISA); higher = thermal stabilisation; K562 cells, 10 uM, 30 min; active = over 0.2 and 3.5 SD of the protein, either way, in both replicates (recomputed)).
How it was run: (§1)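 Soluble protein was quantified by TMTpro 16plex LC-MS/MS after channel sums were equalised. It was obtained as the supernatant after 21,000xg for 90 min from pooled aliquots of K562 cells (2×10^6 cells/mL, 10 μM compound, 30 min) heated for 3 min across 48°C-58°C and extracted in PBS with 0.5% NP-40 at 4°C. Thermal stability values are relative to control samples and come from duplicates. They are given as log2 fold changes.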

Sequence of UniProt Q99590 (Q99590 whole entry, looked up): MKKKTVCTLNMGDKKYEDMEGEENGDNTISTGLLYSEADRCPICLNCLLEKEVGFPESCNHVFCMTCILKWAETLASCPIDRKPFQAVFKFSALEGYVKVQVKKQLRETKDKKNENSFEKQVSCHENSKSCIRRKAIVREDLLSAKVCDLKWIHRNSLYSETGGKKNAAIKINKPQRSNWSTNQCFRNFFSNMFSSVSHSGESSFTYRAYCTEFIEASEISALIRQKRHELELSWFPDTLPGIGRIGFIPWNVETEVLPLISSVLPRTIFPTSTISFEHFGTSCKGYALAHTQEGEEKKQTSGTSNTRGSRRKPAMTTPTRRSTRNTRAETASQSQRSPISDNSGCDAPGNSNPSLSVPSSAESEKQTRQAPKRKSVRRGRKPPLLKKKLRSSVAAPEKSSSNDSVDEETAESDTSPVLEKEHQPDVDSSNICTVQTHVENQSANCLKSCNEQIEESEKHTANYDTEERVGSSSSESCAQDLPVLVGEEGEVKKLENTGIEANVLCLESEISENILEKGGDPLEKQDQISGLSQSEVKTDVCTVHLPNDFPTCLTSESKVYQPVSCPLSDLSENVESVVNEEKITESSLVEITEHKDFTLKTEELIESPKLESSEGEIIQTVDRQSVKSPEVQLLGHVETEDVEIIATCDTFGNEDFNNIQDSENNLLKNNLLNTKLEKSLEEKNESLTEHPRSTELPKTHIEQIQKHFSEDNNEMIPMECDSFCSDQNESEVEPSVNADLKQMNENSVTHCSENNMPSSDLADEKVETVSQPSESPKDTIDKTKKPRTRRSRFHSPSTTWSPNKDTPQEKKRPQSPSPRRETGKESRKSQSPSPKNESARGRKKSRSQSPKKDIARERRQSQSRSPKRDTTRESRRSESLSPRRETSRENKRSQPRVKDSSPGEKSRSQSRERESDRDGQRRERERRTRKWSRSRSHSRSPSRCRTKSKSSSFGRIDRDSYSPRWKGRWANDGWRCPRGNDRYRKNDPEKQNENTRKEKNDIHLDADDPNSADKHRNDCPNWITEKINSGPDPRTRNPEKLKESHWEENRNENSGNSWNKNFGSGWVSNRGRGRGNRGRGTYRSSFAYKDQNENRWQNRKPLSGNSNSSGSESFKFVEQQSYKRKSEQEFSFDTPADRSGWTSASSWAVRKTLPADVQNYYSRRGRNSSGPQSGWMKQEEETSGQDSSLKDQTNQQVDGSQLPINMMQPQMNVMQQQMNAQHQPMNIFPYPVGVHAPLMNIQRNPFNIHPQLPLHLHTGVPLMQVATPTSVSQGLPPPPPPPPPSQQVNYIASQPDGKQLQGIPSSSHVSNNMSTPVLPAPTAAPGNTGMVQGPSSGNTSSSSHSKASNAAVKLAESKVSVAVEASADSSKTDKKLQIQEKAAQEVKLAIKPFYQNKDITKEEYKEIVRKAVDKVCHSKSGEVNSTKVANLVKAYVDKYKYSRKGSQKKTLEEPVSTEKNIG
Sequence of UniProt Q9UBS8 (Q9UBS8 whole entry, looked up): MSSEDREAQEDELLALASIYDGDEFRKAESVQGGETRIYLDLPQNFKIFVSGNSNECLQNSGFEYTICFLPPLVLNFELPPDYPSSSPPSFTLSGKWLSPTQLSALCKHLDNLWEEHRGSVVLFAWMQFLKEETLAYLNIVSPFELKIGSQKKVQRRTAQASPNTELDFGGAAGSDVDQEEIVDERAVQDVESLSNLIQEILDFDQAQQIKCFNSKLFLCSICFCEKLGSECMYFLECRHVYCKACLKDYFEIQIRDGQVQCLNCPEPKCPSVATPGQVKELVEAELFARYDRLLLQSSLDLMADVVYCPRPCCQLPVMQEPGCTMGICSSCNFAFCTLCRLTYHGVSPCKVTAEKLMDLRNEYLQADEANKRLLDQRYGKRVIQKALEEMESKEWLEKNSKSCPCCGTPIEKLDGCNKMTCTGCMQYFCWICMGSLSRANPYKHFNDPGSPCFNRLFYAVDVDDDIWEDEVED
Sequence of UniProt Q96D15 (Q96D15 whole entry, looked up): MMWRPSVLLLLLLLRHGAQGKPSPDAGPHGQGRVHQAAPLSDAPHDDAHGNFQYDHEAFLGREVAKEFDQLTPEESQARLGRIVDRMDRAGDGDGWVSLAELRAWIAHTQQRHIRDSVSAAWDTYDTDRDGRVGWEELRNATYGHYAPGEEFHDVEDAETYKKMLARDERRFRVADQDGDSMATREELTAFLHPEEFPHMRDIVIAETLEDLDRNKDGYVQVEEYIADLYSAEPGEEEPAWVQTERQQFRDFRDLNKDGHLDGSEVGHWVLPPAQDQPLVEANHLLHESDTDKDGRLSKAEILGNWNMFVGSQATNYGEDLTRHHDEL
Sequence of UniProt O94885 (O94885 whole entry, looked up): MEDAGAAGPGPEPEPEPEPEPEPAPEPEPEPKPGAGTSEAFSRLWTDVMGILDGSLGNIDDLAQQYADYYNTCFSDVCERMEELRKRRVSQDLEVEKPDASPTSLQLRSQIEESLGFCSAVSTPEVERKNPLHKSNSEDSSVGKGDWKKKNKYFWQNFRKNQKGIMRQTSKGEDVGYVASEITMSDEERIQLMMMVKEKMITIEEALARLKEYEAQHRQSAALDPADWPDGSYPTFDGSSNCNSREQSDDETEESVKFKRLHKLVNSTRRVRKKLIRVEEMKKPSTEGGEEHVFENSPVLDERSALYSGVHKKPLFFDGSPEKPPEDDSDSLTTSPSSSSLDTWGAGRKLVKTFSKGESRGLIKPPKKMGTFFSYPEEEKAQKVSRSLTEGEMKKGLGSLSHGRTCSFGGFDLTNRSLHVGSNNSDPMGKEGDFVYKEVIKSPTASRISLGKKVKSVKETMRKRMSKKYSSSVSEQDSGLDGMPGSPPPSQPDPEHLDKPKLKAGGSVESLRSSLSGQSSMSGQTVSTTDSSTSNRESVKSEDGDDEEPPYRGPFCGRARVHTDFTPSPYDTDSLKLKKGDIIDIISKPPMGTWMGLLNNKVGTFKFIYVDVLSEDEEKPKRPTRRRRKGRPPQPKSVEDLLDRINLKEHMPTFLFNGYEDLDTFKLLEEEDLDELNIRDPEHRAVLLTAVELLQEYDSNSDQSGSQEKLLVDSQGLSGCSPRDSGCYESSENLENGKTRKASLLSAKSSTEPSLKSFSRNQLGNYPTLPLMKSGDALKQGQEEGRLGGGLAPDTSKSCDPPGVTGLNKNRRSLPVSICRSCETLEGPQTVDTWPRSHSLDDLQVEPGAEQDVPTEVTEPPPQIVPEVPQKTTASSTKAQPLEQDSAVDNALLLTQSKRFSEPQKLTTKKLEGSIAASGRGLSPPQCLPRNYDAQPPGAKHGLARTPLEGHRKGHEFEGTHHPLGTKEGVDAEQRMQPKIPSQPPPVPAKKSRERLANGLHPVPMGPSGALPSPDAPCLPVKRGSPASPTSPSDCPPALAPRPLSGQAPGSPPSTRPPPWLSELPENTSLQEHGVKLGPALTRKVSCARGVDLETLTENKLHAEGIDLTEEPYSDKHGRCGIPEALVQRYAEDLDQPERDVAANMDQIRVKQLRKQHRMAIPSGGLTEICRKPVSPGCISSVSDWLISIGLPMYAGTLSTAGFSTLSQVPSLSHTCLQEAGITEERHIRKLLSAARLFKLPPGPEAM
Sequence of UniProt Q9H2X9 (Q9H2X9 whole entry, looked up): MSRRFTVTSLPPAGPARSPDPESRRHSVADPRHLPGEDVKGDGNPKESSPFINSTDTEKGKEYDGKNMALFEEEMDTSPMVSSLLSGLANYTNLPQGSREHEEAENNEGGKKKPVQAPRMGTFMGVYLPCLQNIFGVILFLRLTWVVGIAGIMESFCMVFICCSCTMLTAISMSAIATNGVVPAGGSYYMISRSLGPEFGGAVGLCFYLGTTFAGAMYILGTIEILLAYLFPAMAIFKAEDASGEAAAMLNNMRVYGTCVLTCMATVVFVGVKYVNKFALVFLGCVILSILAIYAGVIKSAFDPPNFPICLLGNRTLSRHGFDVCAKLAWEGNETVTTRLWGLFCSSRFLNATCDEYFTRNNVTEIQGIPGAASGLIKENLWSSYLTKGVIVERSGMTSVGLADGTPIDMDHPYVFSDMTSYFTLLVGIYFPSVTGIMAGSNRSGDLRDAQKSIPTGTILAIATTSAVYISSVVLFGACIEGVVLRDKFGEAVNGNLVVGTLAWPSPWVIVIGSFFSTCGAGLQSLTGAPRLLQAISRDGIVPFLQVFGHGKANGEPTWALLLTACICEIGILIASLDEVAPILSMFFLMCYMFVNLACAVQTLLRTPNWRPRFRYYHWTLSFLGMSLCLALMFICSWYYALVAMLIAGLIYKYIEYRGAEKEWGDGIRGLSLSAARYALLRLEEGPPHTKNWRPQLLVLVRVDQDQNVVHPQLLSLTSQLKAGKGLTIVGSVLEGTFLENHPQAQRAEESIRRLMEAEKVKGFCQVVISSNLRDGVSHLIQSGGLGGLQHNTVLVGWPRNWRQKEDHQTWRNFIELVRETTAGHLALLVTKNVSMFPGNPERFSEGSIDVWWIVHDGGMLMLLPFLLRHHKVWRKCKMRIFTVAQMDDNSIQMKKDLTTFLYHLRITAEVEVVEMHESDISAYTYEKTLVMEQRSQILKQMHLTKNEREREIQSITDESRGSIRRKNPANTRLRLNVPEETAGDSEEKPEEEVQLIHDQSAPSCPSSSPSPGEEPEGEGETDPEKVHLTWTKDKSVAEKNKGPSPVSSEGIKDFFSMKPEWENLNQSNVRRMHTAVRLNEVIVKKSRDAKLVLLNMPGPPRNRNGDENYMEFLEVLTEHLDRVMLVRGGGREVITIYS
Sequence of UniProt Q7L4I2 (Q7L4I2 whole entry, looked up): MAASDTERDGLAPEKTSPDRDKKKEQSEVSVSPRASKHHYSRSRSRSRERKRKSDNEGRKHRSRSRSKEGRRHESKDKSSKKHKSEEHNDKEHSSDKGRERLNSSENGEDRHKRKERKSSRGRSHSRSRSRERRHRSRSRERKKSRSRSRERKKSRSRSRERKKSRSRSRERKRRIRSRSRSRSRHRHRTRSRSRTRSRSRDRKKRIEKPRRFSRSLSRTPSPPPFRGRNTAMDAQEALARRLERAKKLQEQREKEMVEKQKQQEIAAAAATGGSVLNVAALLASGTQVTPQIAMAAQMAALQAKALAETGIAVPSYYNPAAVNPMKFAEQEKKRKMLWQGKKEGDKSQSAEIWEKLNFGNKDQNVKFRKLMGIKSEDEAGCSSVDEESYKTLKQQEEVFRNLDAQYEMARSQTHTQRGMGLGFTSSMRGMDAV

| Target | log2 fold change |
| --- | --- |
| SCAF11 (UniProt Q99590) | 0.579 (active) |
| SASH1 (UniProt O94885) | -0.064 |
| RRP9 (UniProt O43818) | -0.075 |
| SLC1A5 (UniProt Q15758) | -0.01 |
| RRP12 (UniProt Q5JTH9) | -0.006 |
| RSRC2 (UniProt Q7L4I2) | -0.048 |
| RBM17 (UniProt Q96I25) | -0.174 |
| RAB8B (UniProt Q92930) | -0.004 |
| RPP14 (UniProt O95059) | 0.012 |
| RNASEH2A (UniProt O75792) | 0.117 |
| RNF187 (UniProt Q5TA31) | -0.047 |
| SCO2 (UniProt O43819) | 0.017 |
| RPL31 (UniProt P62899) | 0.282 |
| RSRC1 (UniProt Q96IZ7) | -0.018 |
| RNF14 (UniProt Q9UBS8) | -0.096 |
| SCAF8 isoform 2 (UniProt Q9UPN6) | -0.083 |
| RBM4 (UniProt Q9BWF3) | -0.055 |

| Target | log2 fold change |
| --- | --- |
| RPRD1B (UniProt Q9NQG5) | -0.09 |
| RNF2 (UniProt Q99496) | -0.029 |
| RPTOR (UniProt Q8N122) | -0.074 |
| SLC12A5 (UniProt Q9H2X9) | 0.08 |
| RPS6KA1 isoform 2 (UniProt Q15418) | -0.258 |
| RCN3 (UniProt Q96D15) | 0.096 |
| RRP36 (UniProt Q96EU6) | 0.351 |
| RTN4IP1 (UniProt Q8WWV3) | -0.157 |
| RPS4X (UniProt P62701) | 0.302 |
| RECQL (UniProt P46063) | -0.071 |
| RPS27A (UniProt P62979) | 0.227 |
| RAC3 (UniProt P60763) | 0.011 |
| SART3, A0A499FI31 | -0.448 (active) |
| RAC1 (UniProt P63000) | -0.012 |
| RBM22 (UniProt Q9NW64) | -0.05 |
| RFC3 (UniProt P40938) | -0.052 |

Each target was assayed with CNCc1ccc(-c2[nH]c3cc(F)cc4c3c2CCNC4=O)cc1 [rucaparib] in the same assay as above.
How it was run: as §1

| Target | log2 fold change |
| --- | --- |
| SCAF11 (UniProt Q99590) | 0.35 |
| SASH1 (UniProt O94885) | 0.03 |
| RRP9 (UniProt O43818) | 0.019 |
| SLC1A5 (UniProt Q15758) | -0.015 |
| RRP12 (UniProt Q5JTH9) | 0.183 |
| RSRC2 (UniProt Q7L4I2) | -0.004 |
| RBM17 (UniProt Q96I25) | 0.055 |
| RAB8B (UniProt Q92930) | -0.014 |
| RPP14 (UniProt O95059) | 0.004 |
| RNASEH2A (UniProt O75792) | 0.018 |
| RNF187 (UniProt Q5TA31) | -0.139 |
| SCO2 (UniProt O43819) | 0.087 |
| RPL31 (UniProt P62899) | 0.238 |
| RSRC1 (UniProt Q96IZ7) | -0.04 |
| RNF14 (UniProt Q9UBS8) | -0.015 |
| SCAF8 isoform 2 (UniProt Q9UPN6) | 0.004 |
| RBM4 (UniProt Q9BWF3) | 0.157 |

| Target | log2 fold change |
| --- | --- |
| RPRD1B (UniProt Q9NQG5) | -0.116 |
| RNF2 (UniProt Q99496) | -0.054 |
| RPTOR (UniProt Q8N122) | -0.068 |
| SLC12A5 (UniProt Q9H2X9) | -0.138 |
| RPS6KA1 isoform 2 (UniProt Q15418) | -0.108 |
| RCN3 (UniProt Q96D15) | 0.038 |
| RRP36 (UniProt Q96EU6) | 0.057 |
| RTN4IP1 (UniProt Q8WWV3) | -0.178 |
| RPS4X (UniProt P62701) | 0.185 |
| RECQL (UniProt P46063) | -0.002 |
| RPS27A (UniProt P62979) | 0.105 |
| RAC3 (UniProt P60763) | -0.134 |
| SART3, A0A499FI31 | -0.156 |
| RAC1 (UniProt P63000) | 0.075 |
| RBM22 (UniProt Q9NW64) | 0.04 |
| RFC3 (UniProt P40938) | -0.011 |

The targets below were run with CNc1nc(-c2ccc3c(N)n[nH]c3c2)cc(N2C[C@@H](C(=O)NC3CCCCC3)CC[C@H]2C)n1 in the same assay as above.
How it was run: as §1

| Target | log2 fold change |
| --- | --- |
| SCAF11 (UniProt Q99590) | -0.052 |
| SASH1 (UniProt O94885) | -0.015 |
| RRP9 (UniProt O43818) | -0.094 |
| SLC1A5 (UniProt Q15758) | 0.033 |
| RRP12 (UniProt Q5JTH9) | -0.005 |
| RSRC2 (UniProt Q7L4I2) | -0.016 |
| RBM17 (UniProt Q96I25) | -0.025 |
| RAB8B (UniProt Q92930) | 0.056 |
| RPP14 (UniProt O95059) | -0.029 |
| RNASEH2A (UniProt O75792) | 0.033 |
| RNF187 (UniProt Q5TA31) | 0.05 |
| SCO2 (UniProt O43819) | -0.004 |
| RPL31 (UniProt P62899) | 0.121 |
| RSRC1 (UniProt Q96IZ7) | -0.004 |
| RNF14 (UniProt Q9UBS8) | -0.043 |
| SCAF8 isoform 2 (UniProt Q9UPN6) | 0.016 |
| RBM4 (UniProt Q9BWF3) | -0.036 |

| Target | log2 fold change |
| --- | --- |
| RPRD1B (UniProt Q9NQG5) | -0.011 |
| RNF2 (UniProt Q99496) | -0.059 |
| RPTOR (UniProt Q8N122) | 0.033 |
| SLC12A5 (UniProt Q9H2X9) | 0.148 |
| RPS6KA1 isoform 2 (UniProt Q15418) | -0.101 |
| RCN3 (UniProt Q96D15) | -0.309 |
| RRP36 (UniProt Q96EU6) | 0.007 |
| RTN4IP1 (UniProt Q8WWV3) | -0.069 |
| RPS4X (UniProt P62701) | 0.089 |
| RECQL (UniProt P46063) | -0.013 |
| RPS27A (UniProt P62979) | 0.043 |
| RAC3 (UniProt P60763) | 0.085 |
| SART3, A0A499FI31 | -0.041 |
| RAC1 (UniProt P63000) | 0.043 |
| RBM22 (UniProt Q9NW64) | -0.155 |
| RFC3 (UniProt P40938) | 0.007 |
